Laboratory results published in the supplement of paper PMC11732987, “Enantioselective OTUD7B fragment discovery through chemoproteomics screening and high-throughput optimisation” (Communications Chemistry, 2025).

These compounds were tested against USP14 (UniProt P54578) (assay: log2 ratio of Biotin-Ahx-Ub-VS probe labelling (fragment/DMSO); higher = less target engagement (more negative = stronger competition), active = hit call of the paper (q ≤ 0.05, log2 ratio ≤ -1)). Conditions: compound concentration: 200 uM; treatment time: 3 h.
USP14, sequence (P54578 whole entry, the tested form may be a part): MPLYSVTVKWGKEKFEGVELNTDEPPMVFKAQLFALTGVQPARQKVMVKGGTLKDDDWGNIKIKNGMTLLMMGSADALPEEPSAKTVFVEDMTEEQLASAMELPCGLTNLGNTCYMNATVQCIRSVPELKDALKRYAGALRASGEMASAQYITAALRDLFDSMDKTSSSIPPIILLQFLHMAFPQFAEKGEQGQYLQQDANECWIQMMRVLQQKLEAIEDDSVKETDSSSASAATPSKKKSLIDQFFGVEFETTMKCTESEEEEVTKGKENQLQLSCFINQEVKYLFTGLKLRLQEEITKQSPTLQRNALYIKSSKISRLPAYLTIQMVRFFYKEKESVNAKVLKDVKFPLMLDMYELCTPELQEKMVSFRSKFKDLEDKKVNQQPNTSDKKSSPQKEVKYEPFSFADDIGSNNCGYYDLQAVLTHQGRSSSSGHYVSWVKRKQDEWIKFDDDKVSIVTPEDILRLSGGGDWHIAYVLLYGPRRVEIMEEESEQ
Procedure: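 Competitive ABPP in HEK293T cell lysate. Lysates were treated with each chloroacetamide fragment at 200 µM for 3 h, then with Biotin-Ahx-Ub-VS (0.5 µM, 1 h), NeutrAvidin-enriched and analysed by diaPASEF LC-MS/MS. Protein LFQ was median-normalised; average log2 ratio is fragment/DMSO from an unpaired t-test (n=3 treated, n=44 DMSO). Hits: q ≤ 0.05, log2 ratio ≤ -1, unique peptides ≥ 2.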

log2 ratio of Biotin-Ahx-Ub-VS probe labelling, inactive:
CNC(=O)C1(NC(=O)CCl)CCCCC1 -0.0905
N#Cc1cnn(-c2ccccc2)c1NC(=O)CCl -0.345
CN1C(=O)c2ccc(NC(=O)CCl)cc2C1=O -0.292
Cc1cccc2nc(CCNC(=O)CCl)cn12.Cl -0.259
CCN(C(=O)CCl)C1CCS(=O)(=O)C1 (configuration not stated) -0.155
CC(NC(=O)CCl)c1csc(-c2ccccc2)n1.Cl (configuration not stated) -0.367
CC(C)n1nccc1NC(=O)CCl -0.146
